According to PubChem BioAssay AID485317 (Broad Institute, 2010):
About 11,000 (3.8%) of roughly 290,000 compounds were called active. This is one part of a sample in which actives are shown more often than they occur.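 How the source made its calls: active means mean replicate inhibition above about 79%, with every replicate also reaching it (limit read from the data); inconclusive means only one of the two criteria met; inactive means mean below limit and not every replicate reaching it.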

Each compound was assayed against FAD-linked sulfhydryl oxidase ALR (Homo sapiens) (UniProt P55789) (assay: inhibitors of human ALR sulfhydryl oxidase, primary screen, biochemical, H2O2 detection, HRP-luminol luminescence, single point (AID 485317)). Conditions: purified ALR, DTT oxidation, hits give high values, concentration not given here.
Chain of FAD-linked sulfhydryl oxidase ALR (Homo sapiens) (P55789 whole entry, looked up): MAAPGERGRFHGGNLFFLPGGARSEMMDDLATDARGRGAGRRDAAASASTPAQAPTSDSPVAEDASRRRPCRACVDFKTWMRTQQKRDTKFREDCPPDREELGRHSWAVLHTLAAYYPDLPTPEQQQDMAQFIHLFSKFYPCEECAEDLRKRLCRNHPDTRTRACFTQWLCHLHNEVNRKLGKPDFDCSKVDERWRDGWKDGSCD

SMILES | inhibition
COc1ccc(C(=O)NC2CC(C)(C)Cc3c2cnn3-c2ccccc2)c(OC)c1 (centres undefined) | 0.864% (inactive)
COc1ccc(OCC(=O)N2CCOCC2)cc1 | -7.03% (inactive)
COc1ccc(C(=O)COC(=O)C(O)c2ccccc2)c(OC)c1 (centres undefined) | -0.55% (inactive)
COc1ccc(-c2nc(CS(=O)(=O)CC(=O)NCc3cccc(Br)c3)c(C)o2)cc1 | 22.1% (inactive)
CCOc1ncccc1C(=O)Nc1ccc2c(c1)OCCO2 | 4.02% (inactive)
COc1ccc(N2CCC(N3CCN(C)C(CCO)C3)CC2)cc1 (centres undefined) | 86.4% (active)
C=CCSc1ccc(S(=O)(=O)N2CCN(C)CC2)cn1 | 0.831% (inactive)
CC(C)NC(=O)NC(=O)COC(=O)c1ccc(NC(=O)CC#N)cc1 | 98.6% (active)
O=C(COC(=O)c1ccco1)Nc1ccc(Cl)cn1 | -2.69% (inactive)
Nc1c(N(CCCO)C(=O)C2CCCC2)c(=O)[nH]c(=O)n1Cc1ccccc1 | 2.17% (inactive)
COc1ccc(CNC(=O)COC(=O)c2ccc(C)c(S(=O)(=O)N3CCOCC3)c2)cc1OC | -7.49% (inactive)
COc1ccc(/C=C(\C#N)C(=O)ONC2=NCCCCC2)cc1 | 12.1% (inactive)
CC(C)(C)NC(=O)NCc1ccco1 | 6.08% (inactive)
COc1ccccc1C(=O)NCCC(=O)NC(C)CCc1ccccc1 (centres undefined) | -10.1% (inactive)
Cc1nn(CC(=O)Nc2nc3ccccc3s2)c(C)c1[N+](=O)[O-] | -2.85% (inactive)
O=C(OCC(=O)N1CCN(C(=O)c2ccco2)CC1)c1c(Cl)cccc1Cl | -7.05% (inactive)
C=CCC1=C/C(=C\c2c(N)n3nc(CC(=O)N4CCOCC4)sc3nc2=O)C=C(OC)C1=O | 54.3% (inactive)
COc1cc(-c2n[nH]c(=S)n2Cc2ccccc2)cc(OC)c1OC | 68.8% (inactive)
O=C(NCc1ccco1)c1ccc([N+](=O)[O-])cc1Cl | -19% (inactive)
O=C(NCCS(=O)(=O)N1CCN(c2ccc(F)cc2)CC1)c1ccc2c(c1)OCO2 | 1.71% (inactive)

SMILES | inhibition
CCN(CC(=O)NCc1cccs1)C(=O)c1ccc(OC)c(S(=O)(=O)N2CCOCC2)c1 | -4.54% (inactive)
COc1cc(/C=N\NC(=O)CNC(=O)c2cccc([N+](=O)[O-])c2)ccc1O | 98.6% (active)
Cc1ccc(OCC(=O)Oc2ccccc2[N+](=O)[O-])cc1 | 8.6% (inactive)
CC(=O)Nc1ccc(S(=O)(=O)NC(C)C(=O)OCCOc2ccc(F)cc2)cc1 (centres undefined) | 0.524% (inactive)
CCOc1ccc(-n2c(SC(C)C(=O)OC)nc3c(c2=O)SCC3)cc1 (centres undefined) | -1.69% (inactive)
Cc1cccc(CSc2nc3c(c(=O)n2C)SCC3)c1 | 99% (active)
CCN(c1ccccc1)S(=O)(=O)c1cccc(C(=O)NCc2ccccc2CN2CCOCC2)c1 | -5.99% (inactive)
O=C(CN1CCN(c2ccc(Cl)cc2)CC1)c1ccccc1 | 4.7% (inactive)
Cc1ccc(C)c(NC(=O)CN(C)C(=O)COc2ccc3ccccc3c2)c1 | -13.6% (inactive)
CC(C)(C)S(=O)(=O)c1ccccc1-c1noc(-c2ccccc2)c1C(N)=O | -2.96% (inactive)
CC/C(O)=N\S(=O)(=O)c1ccc(N=NN(C)C)cc1 | -19.2% (inactive)
O=C(CSc1ncn[nH]1)Nc1ccc(Br)cc1Br | -5.94% (inactive)
O=C(NCc1ccccc1CN1CCCC1)C1CCN(S(=O)(=O)c2ccc(Cl)cc2)CC1 | 2.81% (inactive)
Cc1ccccc1-c1cc(C(=O)NCC2CC2)n(CC2CC(c3cccnc3)=NO2)n1 (centres undefined) | 10.4% (inactive)
Cc1ccc2c(c1)NC(=O)[C@@]1(C)[C@@H](c3ccccc3)[C@H]3COc4ccc(Cl)cc4[C@@H]3N1C2=O | 0.863% (inactive)
CCN(CCCNC(=O)CCn1c(=O)[nH]c2ccsc2c1=O)c1ccccc1 | 99.3% (active)
Cc1c(C(=O)Nc2cccc(S(=O)(=O)N3CCOCC3)c2)oc2ccccc12 | -6.82% (inactive)
Cc1cc2c(cc1C)NC(c1ccccn1)C1=C(CC(C)(C)CC1=O)N2 (centres undefined) | 99.2% (active)
Cc1[nH]n(C(N)=S)c(=O)c1N=Nc1ccc(Cl)cc1Cl | 96.2% (active)
CC(NC(=O)Nc1ccccc1)C(c1cccs1)N1CCN(c2ccccc2)CC1 (centres undefined) | 1.95% (inactive)

SMILES | inhibition
COc1ccc(CCNC(=O)COC(=O)c2cnc(Cl)c(Cl)c2)cc1 | -2.44% (inactive)
CCCc1cc(=O)[nH]c(SCC(=O)c2cc(C)n(CCC)c2C)n1 | 96% (active)
COc1ccc(OCC(=O)NNC(=O)c2ccc(-c3ccccc3)cc2)cc1 | 1.13% (inactive)
O=C(COc1ccc(Br)cc1F)NCC1(N2CCCCC2)CCCCC1 | 2.53% (inactive)
COc1cccc(C(=O)OCC(=O)c2[nH]c(C)c(C(C)=O)c2C)c1 | -3.4% (inactive)
CC/C(C)=N/Nc1nc2sc3c(c2c(=O)[nH]1)CC(C)(C)OC3 | 15.5% (inactive)
CN(C)c1ccc(/C=N/N(Cc2ccccc2)c2ccccc2)cc1 | -4.17% (inactive)
Cc1ccc(N2NC(=O)/C(=C/C=C/c3ccco3)C2=O)cc1C | 97.4% (active)
COc1ccc(NC(=O)CSc2nc(SC)ns2)c(OC)c1 | 84.5% (active)
COc1ccc(CNC(=O)CSc2n[nH]c(N)n2)cc1OC | 4.3% (inactive)
COc1ccc(Br)cc1CN(C)C(=O)C1CC(=O)N(C2CCCC2)C1 (centres undefined) | -9.84% (inactive)
COc1cc(Cl)c(C)cc1NC(=O)CSc1nnc(-c2cccnc2)n1Cc1ccco1 | 20.1% (inactive)
Cc1ccc(S(=O)(=O)Nc2ccc(F)c(S(=O)(=O)N3CCOCC3)c2)cc1 | -9.01% (inactive)
COc1ccc(CCNc2cc(N3CCN(C(=O)c4ccccc4OC)CC3)ccc2[N+](=O)[O-])cc1OC | -7.83% (inactive)
CC1=CC(C)(C)Nc2ccc(OC(=O)CN3C(=O)C4CCCCC4C3=O)cc21 (centres undefined) | 85.4% (active)
O=C(NCC1CCCO1)c1cc(-c2ccccc2)nc2ccccc12 (centres undefined) | -3.93% (inactive)
Cc1ccc(S(=O)(=O)NCCC(=O)NCc2ccc(Cl)cc2)cc1C | -3.37% (inactive)
CC1=C/C(=N\OS(=O)(=O)c2ccccc2)C=CC1=O | 98.9% (active)
CCOc1ccc(Br)cc1S(=O)(=O)N1CCC(C(=O)O)CC1 | -9.17% (inactive)
